Screening results from PubChem BioAssay.
Rows were chosen to be rich in hits. Some 1.5% of all compounds tested hit in one or more screens of this group.
MenB inh: inhibitors of Mycobacterium tuberculosis MenB enzyme; inhibition, % (concentration not given with the values); P9WNP5; MenB enzyme assay, absorbance read-out; hit rate 0.43% among 100,000; in the data active = inhibition above about 21%, passing the limit was not always enough
MbtI inh: inhibitors of Mycobacterium tuberculosis siderophore enzyme MbtI; P9WFX0; purified MbtI enzyme, fluorescence intensity read-out; inhibition, % (no concentration beside the values); hit rate 0.89% among 100,000; in the data active = inhibition mostly above about 56%, no sharp cut-off; inactive = mostly below about 77%
AID504770: growth inhibitors of E. coli YBA685 in a screen for V. cholerae RctB (chromosome II replication) inhibitors. z-score (test concentration not listed). hit rate 0.27% among 130,000. E. coli YBA685 rctB-dependent plasmid, OD600 growth, 3 h; active compounds read low; in the data active = z-score below about -2, passing the limit was not always enough
PV pol inh: poliovirus RNA polymerase inhibition; P03300; poliovirus polymerase elongation, fluorescence polarization; active compounds read low; % elongation, % (compound at 16.7 µg/mL); hit rate 0.66% among 150,000; AID 588519; in the data active = % elongation below about 90%
Target sequence (P03300 1749-2209 limits assumed): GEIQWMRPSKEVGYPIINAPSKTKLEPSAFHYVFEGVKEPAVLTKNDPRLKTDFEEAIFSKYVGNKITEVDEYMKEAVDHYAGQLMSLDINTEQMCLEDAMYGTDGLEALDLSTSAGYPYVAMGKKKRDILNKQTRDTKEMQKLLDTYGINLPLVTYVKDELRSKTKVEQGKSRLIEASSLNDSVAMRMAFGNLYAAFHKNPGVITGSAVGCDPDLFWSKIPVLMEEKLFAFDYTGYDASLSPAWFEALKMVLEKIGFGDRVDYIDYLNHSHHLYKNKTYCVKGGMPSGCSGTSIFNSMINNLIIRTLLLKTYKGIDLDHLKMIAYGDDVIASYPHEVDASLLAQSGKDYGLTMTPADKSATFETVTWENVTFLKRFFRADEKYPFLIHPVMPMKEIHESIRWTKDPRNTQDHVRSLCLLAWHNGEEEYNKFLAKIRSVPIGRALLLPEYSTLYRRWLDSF
Large screens that a line does not name were inactive; ! = a repeat was not active.

NNC(=O)c1nn(-c2ccccc2)c(=O)c2c(N)scc12	none
O=S1(=O)CCC(N2CCN(c3ncnc4sccc34)CC2)C1 (stereo not given)	none
CCN(C(=O)Nc1cccc(Cl)c1)c1ccccc1	none
Cn1c(=O)sn(-c2ccccc2)c1=O	MbtI inh 100.0, AID504770 -5.15
CCCNc1nc(Cl)nc(Cl)n1	none
CCO/C=C1/C(=O)N(c2ccc(OC)cc2)C(=O)c2ccccc21	PV pol inh 82
O=C(Nc1ccc(Cl)c(-c2nc3cc(Cl)ccc3o2)c1)c1cc2ccccc2o1	none (no result: MenB inh, MbtI inh, AID504770)
CCC(c1n[nH]c(=S)o1)N(C)C (stereo not given)	MbtI inh 84, PV pol inh 89
O=C1CC(=O)c2ccc3c4c(ccc1c24)C(=O)CC3=O	MbtI inh 93
O=C1CCCC(O)=C1N=Nc1ccc(C(=O)O)cc1	PV pol inh 76.0
Cc1ccc(-n2sc3ccccc3c2=O)cc1	MbtI inh 101
S=C(NCCN1CCOCC1)Nc1ccccc1	none
O=C(O)CC1C(=O)NN=C2c3ccccc3N=CN21 (stereo not given)	PV pol inh 78
Cc1sc(NC(=O)/C=C/c2cccs2)c(C#N)c1C	none
COc1ccc(/C=C2\SC(=O)N(c3c(C)n(C)n(-c4ccccc4)c3=O)C2=O)cc1OC	MbtI inh 86.6, PV pol inh 81.0
Cc1cc(C(=O)CN2C(=O)NC3(CCCCC3C)C2=O)c(C)n1Cc1ccco1 (stereo not given)	none
CC1CCN(C(=O)c2ccc(C(C)(C)C)cc2)CC1	none (no result: MbtI inh)
Cc1cc(NCCCN2CCCC2=O)n2c(nc3ccccc32)c1C#N	MenB inh 37
OC(c1ccc(Cl)cc1)C(O)c1nc2ccccc2[nH]1 (stereo not given)	none
Oc1ccccc1CNc1ccc(F)c(Cl)c1	none
CCOC(=O)c1c(NC(=O)c2cc(-c3cccc(OC)c3)on2)sc(C)c1C	none
COC(=O)Cc1[nH]n(-c2nc3ccccc3s2)c(=O)c1C(C)=O	none (no result: MbtI inh)
Cc1cc(SCC(N)=O)nc(=O)[nH]1	none
O=C(O)c1cc2c(cn1)[nH]c1ccccc12	AID504770 -3.5
Oc1ccc(C(=S)N2CCCCCC2)cc1	MbtI inh 84
COC(=O)c1c(-c2ccccc2)csc1N	MbtI inh 58.8
CCOC(=O)C1CCN(C(=S)c2ccccc2)CC1	MbtI inh 59
COc1ccc(Cn2c(=O)[nH]c3cc(C(=O)N4CCN(c5cccc(Cl)c5)CC4)ccc3c2=O)cc1	none (no result: MenB inh, MbtI inh, AID504770)
CCC(C(=O)OC)n1cnc2sc(C(=O)Nc3ccccc3)c(C)c2c1=O (stereo not given)	none (no result: MbtI inh)
CC(C)NC(=O)N(Cc1ccccc1)Cc1cccnc1	none
COc1cc(/C=N/N=C(N)N)ccc1OC(=O)c1ccc(C)cc1	AID504770 -9.55
O=C(c1cc(=O)[nH]c2ccccc12)N1CCSC1=NCCc1ccccc1	PV pol inh 64
CCOC(=O)N1CCN(S(=O)(=O)c2ccccc2)CC1	none (no result: MenB inh, MbtI inh, PV pol inh)
O=S(=O)(CCN1CCN(Cc2ccccc2)CC1)c1ccc(Cl)cc1	none (no result: MenB inh, MbtI inh, PV pol inh)
CCc1ccc(NC(=O)C(C)n2nnc3sc(-c4ccccc4)cc3c2=O)cc1 (stereo not given)	PV pol inh 79 (no result: MenB inh, MbtI inh, AID504770)
COc1ccc(-c2ccc(CNCCN3CCOCC3)o2)cc1Cl	MenB inh 33
C#Cc1cccc(NC(C)=O)c1	none
COc1ccc(C=C2C(=O)N(C)C(=S)N(C)C2=O)c(C)c1	none
COc1ccc(C(=O)c2oc3ccccc3c2NC(=O)C(C)(C)C)cc1	none
O=S(=O)(Cc1ccccc1)c1nnnn1-c1ccccc1	none (no result: MenB inh, PV pol inh)
Cc1ccccc1C(=O)NN1C(=O)c2ccccc2C1=O	MenB inh 33
O=C(CCn1cnc2ccccc2c1=O)Nc1ccccc1C(F)(F)F	none
O=C(N=C=S)c1ccc2ccccc2c1	PV pol inh 75
COc1ccc(CNc2nccs2)cc1OC	MenB inh 28.8
Cc1ccc(C(=O)CCC(=O)O)s1	AID504770 -3.3
O=C(CCc1nc2ccccc2c(=O)[nH]1)N1CCN(c2ccccc2)CC1	none
C/C(=N\NC(=O)c1nc(Cl)c(Cl)c(N)c1Cl)c1cc(O)ccc1O	MbtI inh 56
Cc1nnc(SCc2ccc(C#N)cc2)n1C1CC1	none
O=C(Nc1ccccc1)c1cccc(S(=O)(=O)N2CCOCC2)c1	none
CCNc1nc(-c2ccccc2)cs1	none (no result: MenB inh, MbtI inh, PV pol inh)
Cc1ccc(-c2nc(I)ccc2O)cc1	MenB inh 39
Cc1cc(C)n(CCc2nc(-c3ccc(C)c(C)c3)cs2)n1	MbtI inh 73, PV pol inh 82
CC1=C(C)NC(=S)SC1	MbtI inh 97
CCOc1ccc(N2C(=O)CC(Sc3nccc(C)n3)C2=O)cc1 (stereo not given)	none
Cc1cc2nc(-c3ccc(NC(=O)c4ccccc4F)cc3)oc2cc1C	PV pol inh 24 (no result: MenB inh, MbtI inh, AID504770)
O=C(O)C(C(=O)/C=C/c1ccccc1)=C1SCS1	MbtI inh 88.8
Cc1ccccc1C(=O)Nc1ccc(-c2nc3ccccc3o2)cc1	none
Cc1ccccc1C=C1C(=O)N(C)C(=S)N(C)C1=O	MbtI inh 72
COc1cc(OC)cc(C(=O)OCC(=O)NC2CC2)c1	none
CCCCCc1ccc(C(=O)CCN(C)C)cc1	MbtI inh 73
C=CCn1c(NC(=O)c2ccccc2)c(C(=O)OCC)sc1=S	MbtI inh 78
Cc1[nH]c2ccccc2c1C(c1ccccn1)N1CCN(CCO)CC1 (stereo not given)	none (no result: MenB inh)
O=C(Nc1ncnc2sc3c(c12)CCC3)c1ccccc1	none (no result: MenB inh, MbtI inh, PV pol inh)
CC(C)(C)C1=NN(c2nc3ccc(Cl)cc3s2)C(=O)C1	MbtI inh 60
Cc1ccc(CNc2c(C(=O)O)cnn2Cc2ccc(C)cc2)cc1	none (no result: MenB inh, PV pol inh)
C=CCn1cn[nH]c1=S	MbtI inh 61
COc1ccccc1N(CN1CCCC1=O)C(=O)COc1ccc(Cl)cc1Cl	none
Cc1ccc(-c2nc(C)sc2CC(=O)NC2=NCCS2)cc1	none
O=C(Nc1ccccc1)c1cc(Cl)ccc1O	AID504770 -2.7 (no result: MenB inh)
CCN(Cc1nc(-c2cccc(C)c2)no1)C(=O)c1ccc(Br)o1	none
CCCCC1CCC(CCCC(C)CCC(=O)O)CC1 (stereo not given)	PV pol inh 89 (no result: MenB inh, MbtI inh, AID504770)
C=CCn1c(=O)[nH]c2nc3cc(N=CN(C)C)c(C)cc3nc2c1=O	none
CCC(C)NC(=O)c1ccc(N2CCCC2=O)cc1 (stereo not given)	none (no result: MenB inh, MbtI inh, PV pol inh)
CSC(N)=Nc1ccc(Cl)cc1	AID504770 -2.5! (no result: MenB inh, MbtI inh, PV pol inh)
COc1ccc(Cl)cc1NC(=O)c1cc2c(Cl)nc3ccc(C)cc3c2s1	none
FC(F)(F)c1ccccc1NNC(=S)NCCN1CCOCC1	MbtI inh 71
O=C(c1ccccc1)N1CCn2c1nc1ccccc12	none (no result: MbtI inh)
CCCn1c(=S)[nH]c2ccccc21	MbtI inh 86!
CC1=NN(c2ccccc2)C(=O)C1(O)C1C(=O)c2ccccc2C1=O (stereo not given)	PV pol inh 29
COC(=O)CCC(=O)Nc1sc(C)c(C)c1C(N)=O	none (no result: MenB inh, MbtI inh, PV pol inh)
CNC(=O)O/N=C(\N)c1nn(C(=O)NC)cc1Br	none
O=C(NCC(c1cccs1)N1CCOCC1)c1ccc(NS(=O)(=O)c2cccs2)cc1 (stereo not given)	none
CSc1c[nH]n(-c2ccccc2)c(=O)c1=O	MbtI inh 78.0
